Shown are actives, neighbours in structure and some others; about 0.82% of the full set was active somewhere.
LANA DNA inh: inhibitors of KSHV LANA C-terminal domain DNA binding. MBP-C-LANA/FAM-LBS DNA binding, fluorescence polarization. actives 0.078% (n = 340,000). inhibition, % at 9 µM. AID 504423;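 active = highest replicate inhibition at or above 60% at 9 µM, even if other replicates fall short; inactive = all replicates below 60% inhibition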;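 note: 0% = neutral control wells and 100% = 4 µM acridine orange control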
E coli Lon inh: E. coli protease La inhibition. P0A9M0. purified E. coli Lon protease, fluorescence polarization. inhibition, % at 7.94 µM. actives 0.42% (n = 360,000); in the data active = inhibition above about 13%, passing the limit was not always enough;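 note: 0% = enzyme with probe and DMSO and 100% = no enzyme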
Keap1 Nrf2 FP: disrupts human Keap1 binding to Nrf2 peptide; inhibition, % at 9.4 µM; AID 504523; Keap1 Kelch-Nrf2 peptide fluorescence polarization, 1536-well; actives 0.15% (n = 340,000); in the data active = inhibition above about 12%; inconclusive = no clear call, values can overlap the other calls; inactive = below about 7.3%;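 note: human Keap1 Kelch domain with fluorescein labeled Nrf2 9mer peptide probe; 0% = neutral control wells and 100% = peptide positive control; higher means more block of Keap1 binding to Nrf2 peptide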
Target sequence (Q14145 whole entry, looked up, the tested form may be a part): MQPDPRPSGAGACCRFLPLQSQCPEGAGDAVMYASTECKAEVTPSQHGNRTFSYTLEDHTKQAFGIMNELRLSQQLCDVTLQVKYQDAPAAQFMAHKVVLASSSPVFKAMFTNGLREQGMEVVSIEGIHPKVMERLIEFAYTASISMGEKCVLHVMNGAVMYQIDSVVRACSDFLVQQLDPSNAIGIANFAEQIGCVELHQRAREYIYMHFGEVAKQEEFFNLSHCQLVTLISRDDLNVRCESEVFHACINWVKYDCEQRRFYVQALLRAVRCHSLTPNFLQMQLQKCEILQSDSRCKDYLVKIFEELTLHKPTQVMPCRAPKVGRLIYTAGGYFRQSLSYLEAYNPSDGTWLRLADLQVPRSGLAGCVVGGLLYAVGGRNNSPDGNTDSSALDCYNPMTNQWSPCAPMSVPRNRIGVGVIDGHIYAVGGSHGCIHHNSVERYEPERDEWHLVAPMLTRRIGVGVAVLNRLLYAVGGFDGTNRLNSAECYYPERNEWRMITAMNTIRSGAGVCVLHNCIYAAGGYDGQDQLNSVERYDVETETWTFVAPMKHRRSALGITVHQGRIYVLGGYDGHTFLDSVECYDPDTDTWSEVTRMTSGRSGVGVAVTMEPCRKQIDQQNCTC
cardiac RTF act: cardiac RTF calcium sensitization; actives 0.24% (n = 340,000); activation, % at 7.2 µM; AID 493008; IANBD-labeled TnC RTF fluorescence at EC20 calcium; 0% EC20 calcium, 100% full calcium; P19429+P45379;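 active = activation above the mean over all tested compounds plus 3 SD, cut at about 30% in these data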;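 note: rise in fluorescence read as greater calcium sensitivity of cardiac thin filaments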
RTF Ca sens inh: cardiac RTF calcium desensitization; P19429+P45379; IANBD-labeled cardiac RTF, Ca2+ fluorescence; inhibition, % at 7.15 µM; actives 0.12% (n = 340,000); AID 493244;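 active = inhibition above the mean inhibition of all tested compounds plus 3 SD, cut at about 17% in these data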;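 note: assay run at fixed EC70 calcium of 1.6 mM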
eLon confirm: E. coli Lon inhibition confirmation. shares compounds with E coli Lon inh. purified E. coli Lon, fluorescence polarization. inhibition, % at 7.94 µM. actives 31% (n = 1,400). AID 602230; in the data active = inhibition above about 16%;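 note: 0% = enzyme with probe and DMSO and 100% = no enzyme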
Active calls of the source: *; ? = inconclusive; . = no result given; + = active, no number.

SMILES	LANA DNA inh	E coli Lon inh	Keap1 Nrf2 FP	cardiac RTF act	RTF Ca sens inh	eLon confirm
Cc1sc2ccccc2[n+]1CC(=O)O	2	-1	-3	-2	0	.
O=C(CSc1nc2ccccc2s1)NC1CCCC1	0	23*	-4	3	3	3
O/C(=C\c1nc2ccccc2[nH]1)c1cccs1	1	12	-5	17	-18	.
CCCCC(=O)NCc1ccc2c(c1)cc(C)n2C	-1	11	0	-3	-6	.
Cc1ccc(C(NC(=O)C2CCN(CCOc3ccccc3)CC2)c2ccccn2)cc1 (stereo unspecified)	.	15*	.	.	.	-3
CCC(C)[C@H](NC(=O)NCCC1=CCCCC1)C(=O)OC (stereo partly specified)	-1	-4	-3	-3	3	.
CCCN1CCN(S(=O)(=O)c2cn(C)nc2C)CC1	8	22*	4	9	-9	14
Cc1cc(Br)ccc1OCC(=O)NNC(=O)c1cnccn1	1	71*	2	1	6	-7
O=C1NC(=S)S/C1=C\c1ccc(SCc2ccccc2)o1	23	-23	1	-5	-9	.
CC(=O)c1c(C)[nH]c(C(=O)OCC(=O)N(Cc2ccccc2)C(C)(C)C)c1C	-2	71*	-3	3	-8	-63
CCOC(=O)N1CCN(Cc2nc3ccc([N+](=O)[O-])cc3c(=O)n2-c2ccccc2F)CC1	0	18*	-3	10	-7	0
COC(=O)CN(c1nc(C)c(Br)c(OC)n1)S(=O)(=O)c1ccc(C)cc1	0	-4	-2	7	-13	.
O=C(O)CN1C(=O)c2ccc(C(=O)c3ccccc3)cc2C1=O	-2	27*	-5	-2	-7	-3
COc1ccc(CCN(Cc2ccccn2)C(=S)Nc2ccc(C)cc2)cc1OC	-1	2	3	1	-6	.
Oc1ccc(Nc2nc(-c3ccccc3F)nc3ccccc23)cc1	-2	17*	-4	0	-6	8
CC1CC(C)CN(CCCNC(=O)c2nn(C)c3c2CS(=O)(=O)c2ccccc2-3)C1 (stereo unspecified)	1	-1	1	1	2	.
O=C(Nc1ccc([N+](=O)[O-])cc1)OC1CCS(=O)(=O)C1 (stereo unspecified)	.	-2	.	.	.	.
CN(C)c1cccc(C(=O)NCc2ccccc2Cl)c1	1	68*	-2	-3	6	-2
COc1ccc(CN2CCC(CO)(Cc3ccccc3C(F)(F)F)CC2)c(F)c1	1	20*	0	-3	-10	0
CCOC(=O)C1=C(COC(=O)c2ccccc2OC(F)F)NC(=O)NC1C (stereo unspecified)	1	14	-4	-1	-32	.
Cc1ccc(SCCC(=O)Nc2ccccc2C(=O)NC(C)C)cc1	0	69*	-2	0	7	15
COc1ccc(N2C(=O)c3cccc4c(N(C)CCO)ccc(c34)C2=O)cc1	33	67*	-2	48*	-71	22*
COc1ccc(/C=C\C(=O)NCc2ccc3c(c2)cc(C)n3C)cc1OC	0	25*	-3	-2	-7	-11
CN(CCc1ccccc1)C(c1ccnc2ccccc12)c1nnnn1-c1ccc2c(c1)OCCO2 (stereo unspecified)	.	-3	.	.	.	.
CC1CCc2sc(C(=O)N(C)CC(=O)Nc3cccc(F)c3)cc2C1 (stereo unspecified)	-1	16*	-2	1	3	-4
SMILES	LANA DNA inh	E coli Lon inh	Keap1 Nrf2 FP	cardiac RTF act	RTF Ca sens inh	eLon confirm
CCO[C@H]1OC(C(=O)N2CCN(Cc3ccccc3)CC2)=C[C@@H](C)[C@@H]1CCCO	5	28*	-5	1	0	5
CCCCC1=CC2=C(c3ccco3)C(=O)C(C)(OC(=O)c3ccc(OC)cc3)C(=O)C2=CN1Cc1ccccc1 (stereo unspecified)	2	-17	3	4	-30	.
CCc1nc2c(OCc3cccc(Cl)c3)cccn2c1N(C)C(=O)c1ccc(OC)cc1	.	2	.	.	.	.
CSCC(C)N1CCC(Oc2cccc(C(=O)NCc3ccccn3)c2)CC1 (stereo unspecified)	9	17*	5	4	-13	-319
CCOC(=O)CSc1nnc(Cc2cc(=O)[nH]c(=O)[nH]2)n1-c1ccc(Cl)cc1	16	15*	5	9	-3	12
COc1ccc(NC(=O)CN(C)C(=O)c2cc3c(s2)CCCCC3)cc1	1	-19	2	-4	-6	.
CCCCc1c(-c2ccccc2OC)ncn1C1CCCC1	.	-1	.	.	.	.
Cn1c(=O)cc2c3c(c(N4CCCCC4)ccc31)C(=O)c1ccccc1-2	.	+	.	.	.	73*
O=S(=O)(c1ccc(F)cc1)N1CN(Cc2ccco2)c2nc3ccccc3nc21	6	44*	3	24	-19	-37
COc1cccc2c1C(=O)c1c(O)c3c(c(O)c1C2=O)CC(O)(C(C)=O)CC3OC1CC(O)C(O)C(C)O1 (stereo unspecified)	110*	+	20*	223*	-300	+
O=C(NCCCN1CCC(Cc2ccccc2)CC1)C1CCN(S(=O)(=O)N2CCC3(CC2)OCCO3)CC1	0	1	1	-1	7	.
Cc1ccc(/C=C/C(=O)O)cc1S(=O)(=O)NC1CCS(=O)(=O)C1 (stereo unspecified)	-7	15*	-5	-1	0	-5
CCCN(C)C1CN(Cc2cn(Cc3ccccc3)nn2)S(=O)(=O)C1 (stereo unspecified)	.	-8	.	.	.	.
CN(C(=O)c1cccc(NC(=O)Cc2ccc(NC(=O)C3CCCN(C(=O)CCc4ccccc4)C3)cc2)c1)C1CCCCC1 (stereo unspecified)	3	-4	-5	6	-9	.
N#CCC(=O)N/N=C/c1ccc(OC2CSC2)cc1	-1	25*	1	0	-7	-39
O=C1CN(S(=O)(=O)c2cccc(Cl)c2Cl)CCN1	0	44*	0	-2	0	14
CCOC(=O)C1CCCN(C(=O)Cc2c(C(=O)O)[nH]c3ccccc23)C1 (stereo unspecified)	1	24*	1	1	-8	21*
COc1cc(NC(=O)c2ccccn2)cc(OC)c1OC	0	4	-4	13	-9	.
Nc1oc2ccccc2c1C(=O)Cc1ccccc1O[C@@H]1O[C@H](CO)[C@@H](O)[C@H](O)[C@H]1O	-1	-11	1	5	-3	.
Cc1ccc(C(=O)Nn2c(O)c(C=C3N=c4ccccc4=N3)sc2=S)cc1	1	26*	1	-1	-2	33*
CCOC(=O)c1c(C)oc2c1C(=O)c1ccccc1C2=O	0	-7	3	-9	8	.
O=C(OCc1cn([C@H]2C[C@H](c3ccc(Cl)cc3)N(C(=O)C3CCCCC3)C[C@@H]2O)nn1)c1ccccc1	.	-3	.	.	.	.
CC(=O)Nc1ccc(Nc2c3c4c(cccc4n(C)c2=O)C(=O)c2ccccc2-3)cc1	2	148*	3	178*	-142	178*
O=C1CC(c2ccccc2)c2ccccc21 (stereo unspecified)	7	-6	2	-2	-6	.
CCOC(=O)C1Nc2c(F)cc(C)cc2C2c3ccccc3CC12 (stereo unspecified)	1	-2	-1	-1	-4	.

High-throughput results as filed in PubChem.
